Screening results (PubChem BioAssay)
Compounds with a hit are over-represented: about 8.3% of the library has one in this group of screens.
Gal4-VP16 FLuc: Gal4-VP16 reporter inhibition counter-screen; 310,000 compounds, 3.5% hits; Drosophila S2 Gal4-VP16 UAS-luciferase, luminescence, 20 h; Potency, µM (top dose mostly 53.6 µM), for the others: top-dose activity, negative = inhibition, usual class: inhibitors; AID 2546;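 further: Gal4-VP16 expression switched on by copper sulfate through the metallothionein promoter; potency means the concentration at half of the fitted maximal effect; on the % scale 0 is the no-effect control and ±100 the full control effect; nearly all actives have a fitted effect of over 50% in size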
MCF10A rereplic: DNA re-replication induction in MCF 10a cells | MCF 10A DNA re-replication, Hoechst nuclear intensity, 48 h | Potency, µM (top dose mostly 46.1 µM), without a hit: top-dose activity, positive = re-replication, usual class: activators | 350,000 compounds, 2.9% hits | AID 624296; further: potency means the concentration at half of the fitted maximal effect; % of control where 0% means no effect; nearly all actives have a fitted effect of over 50% in size
RORg inh: inhibitors of mouse ROR gamma transcriptional activity; P51450; Drosophila S2 Gal4-RORgamma UAS-luciferase reporter, 20 h; Potency, µM (doses to about 53.6 µM), inactives show at the top dose activity change, negative = inhibition, hits mostly inhibitors; 310,000 compounds, 5.4% hits; AID 2551; further: potency means the concentration at half of the fitted maximal effect; on the % scale 0 is the no-effect control and ±100 the full control effect; nearly all actives have a fitted effect of over 60% in size
Target sequence (P51450 whole entry, looked up, the tested form may be a part): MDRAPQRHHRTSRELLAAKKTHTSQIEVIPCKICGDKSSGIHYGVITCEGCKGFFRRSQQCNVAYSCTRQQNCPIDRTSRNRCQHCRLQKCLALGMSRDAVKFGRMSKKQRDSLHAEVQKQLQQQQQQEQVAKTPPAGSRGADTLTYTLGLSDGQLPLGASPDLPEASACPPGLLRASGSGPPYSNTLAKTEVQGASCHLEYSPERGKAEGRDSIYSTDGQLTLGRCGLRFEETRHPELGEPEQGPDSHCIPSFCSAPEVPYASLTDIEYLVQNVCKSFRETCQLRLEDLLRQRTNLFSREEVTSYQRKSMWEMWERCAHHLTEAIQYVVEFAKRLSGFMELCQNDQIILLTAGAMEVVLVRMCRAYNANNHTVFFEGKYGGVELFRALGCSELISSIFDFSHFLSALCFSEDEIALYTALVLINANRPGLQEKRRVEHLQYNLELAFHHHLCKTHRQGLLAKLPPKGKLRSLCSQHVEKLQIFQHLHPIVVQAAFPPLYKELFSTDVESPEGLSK
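Drosophila Schneider cells stably carrying a metallothionein-driven Gal4 DBD–ROR gamma fusion and a UAS-Photinus luciferase reporter were exposed to compound for 1 hr, then induced with copper sulfate (700 uM final) for 20 hr at ambient temperature before luminescence reading.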
SW480 rereplic: DNA re-replication induction in SW480 cells. SW480 DNA re-replication, Hoechst DNA content imaging, 48 h. Potency, µM (highest dose often 46.1 µM), for the others: top-dose re-replication activation, most hits filed as activators. 340,000 compounds, 1.8% hits. AID 624297; further: potency means the concentration at half of the fitted maximal effect; % of control where 0% means no effect; nearly all actives have a fitted effect of over 55% in size
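First, 250 cells per well were seeded. Next, compound or vehicle (23 nL) was pinned in, plates sat 48 hr at 37 C. Finally Hoechst was added for 40 min before fluorescence scanning.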
BCR signal inh: chronic active BCR signaling inhibition; 340,000 compounds, 0.05% hits; AID 493014; ABC-DLBCL IkBa-CBG/CBR reporter, luminescence ratio, 4 h; Potency, µM (series often up to 46.1 µM), for inactives: at the highest dose activity change, negative = inhibition, actives largely listed as inhibitors; active means well fitted inhibition curve with a large enough effect in the signal ratio, with a control signal flat, not every such curve was filed as active; inconclusive means small, poorly fitted or top-dose-only effect, or effect the other way, or a change in a side signal; the % refers to the signal ratio;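 further: potency means the concentration at half of the fitted maximal effect; plate controls were basal doxycycline-induced cells for no effect and cells given 10 µM MG132 for full effect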
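TMD8 ABC-DLBCL cells carrying doxycycline-inducible green luciferase fused to IkappaBalpha plus unfused red luciferase were exposed to compounds (up to 46 uM) for 4 hrs at 37C. Activity came from the overlap-corrected green/red luminescence ratio.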
Giardia kill: kills Giardia lamblia | activity change, % at 7.66 µM, hits read low | Giardia lamblia trophozoite viability | 340,000 compounds, 0.15% hits; in the data active means activity change below about -80%; inconclusive means between about -30% and that limit;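 further: parasites exposed to compound for two days anaerobically before the ATP read; on the % scale 0 is the no-effect control and ±100 the full control effect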
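Trophozoites 100 cells/well + cpd; 48 hrs, 37 deg C, anaerobic. ATPLite 1-Step added, 15-30 min RT, luminescence read (ATP-based viability).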
* hit, by the source's call; ? = inconclusive; nt = no result shown; [ ] = remark or other dose. Unless noted, the call rests on the fitted dose curve; in most records, active means well fitted curve in the direction sought with a large enough effect; inconclusive means small, poorly fitted or top-dose-only effect, or another doubt; inactive means no such curve, though single readings can be large; an effect the other way counts as inactive or inconclusive.

SMILES	Gal4-VP16 FLuc	MCF10A rereplic	RORg inh	SW480 rereplic	BCR signal inh	Giardia kill
Cc1ccc(C(=O)Nc2nnc(-c3ccco3)o2)cc1	?	27%	?	?	?	0
Cc1cc(C(=O)N/N=C/C=C/c2ccccc2)c(C)o1	11µM*	2%	7.9µM*	-4%	?	1
COc1ccc(C2NC(=S)NC(C)=C2C(=O)c2ccccc2)cc1OC (centres undefined)	5%	?	-33%	23µM*	-25%	-5
COC(CN(C)C(=O)c1cn(C)c2ccc(S(=O)(=O)N(C)C3CCCCC3)cc2c1=O)OC	3%	?	-7%	-1%	?	-12
N#CC1=C(N)Oc2c(ccc3ccccc23)C1c1cccs1 (centres undefined)	11%	?	-8%	0.56µM*	7%	6
CCc1ccc(S(=O)(=O)NC2CC(C)(C)NC(C)(C)C2)cc1	-4%	5%	2µM*	3%	-1%	23
O=C(Nc1ccccc1N1CCN(C(=O)c2ccccc2)CC1)c1ccc(Cl)cc1	-11%	4%	33%	?	6%	-14
CCCn1nnnc1NC(=O)c1cc(Br)ccc1OC	5.6µM*	-5%	3.2µM*	-9%	0%	-9
FC(F)(F)c1cnc(N2CCCN(C(=S)Nc3ccccc3)CC2)c(Cl)c1	?	?	7.9µM*	?	-1%	0
CCC1CCCCN1C(=S)NC(=O)c1cc(Br)ccc1Cl (centres undefined)	nt	0%	nt	-8%	-3%	-6
Cc1ccc(OCc2nnc(N)s2)cc1C	-6%	-2%	-7%	-18%	-5%	6
COc1ccccc1C/C(N)=N/OC(=O)c1cccc([N+](=O)[O-])c1C	13µM*	-3%	-37%	0%	?	-7
COc1ccc(CCNc2ncnc3sc(C)cc23)cc1OC	0.4µM*	?	?	22%	-1%	6
CC(=O)Oc1c(C)cc(Cl)cc1C(=O)Nc1ccc([N+](=O)[O-])cc1Cl	1µM*	17%	1µM*	6.5µM*	?	5
Cc1cc2nnc(SCCCCN3C(=O)c4ccccc4C3=O)n2c2ccccc12	-14%	nt	-18%	nt	2%	nt
COc1ccc(C(=O)NC(=S)N2CCC(C)CC2)cc1	4µM*	3%	1.4µM*	-1%[9.22 µM]	4%	-6
COc1ccc(-c2cnc(N)n2C)cc1	0%	?	-28%	14%	?	5
Cc1coc2c1c(C)cc1oc(=O)c(CC(=O)N[C@@H](C)C(=O)O)c(C)c12	-23%	16%	33%	5%	2%	9
O=C1N/C(=N/c2ccccn2)SC1Cc1ccccc1 (centres undefined)	2.5µM*	22%	0.89µM*	?	?	-8
CCn1c2ccccc2c2cc(NS(=O)(=O)c3ccc(C)cc3)ccc21	-7%	18µM*	9%	?	13%	1
Cc1c(/C=N/NC(=O)c2cccs2)c2ccccc2n1Cc1ccccc1Cl	-16%	16µM*	-11%	15µM*	0%	-15
COc1cccc(Nc2nc3ccccc3n2C(C)C)c1	-20%	0%	-36%	-10%	1%	-3
COc1cccc(OC)c1C(=O)OCC(=O)N(C)c1ccccc1	3%	-1%	0%	-1%	?	9
Nc1nonc1-n1nnc(C(=O)N/N=C/c2cc(Br)ccc2O)c1CNc1ccccc1	7.1µM*	7.3µM*	5µM*	?	4%	?
CSc1cccc(NC(=O)NCc2cccc(CNC(=O)Nc3cccc(SC)c3)c2)c1	0%	7.3µM*	?	11%	-2%	-18
N#Cc1ccc(-c2csc(NNC(=O)c3ccccc3)n2)cc1	?	-3%	11µM*	?	?	-5
COc1cc(C(=O)NC(c2ccccc2Cl)c2cc(Cl)c3cccnc3c2O)cc(OC)c1OC (centres undefined)	nt	nt	nt	nt	12%	nt
Cc1ccc(NS(=O)(=O)c2cccc(C(=O)Nc3c(C)n(C)n(-c4ccccc4)c3=O)c2)cc1	10%	1%	15%	-9%	-3%	18
